Test results: PubChem BioAssay (EPA / NIEHS)
Calls of active or inactive are those of the source. Rule for the calls: active = hit-call score of the fitted dose curve at least 0.9, where 1 is the maximum; inactive = score below 0.9.

How the values were obtained:
Settings in all cases: mRNA level, 48 h; actives raise or lower the signal
[1] = read-out: Alpha-fetoprotein (AFP) gene, AFP (gene 174); assay: LTEA_HepaRG_AFP: Life Technologies and Expression Analysis (LTEA) Assay for Alpha-fetoprotein (AFP) gene using HepaRG (AID 2283472)
Summary of the method: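 HepaRG, single lot; 48 h post-plating -> serum-free induction medium; cpd 8-pt, 100 uM top, half-log, 0.5% DMSO, duplicate, 48 h. RNA -> qRT-PCR AFP, norm ACTB/GAPDH/POLR2A. Bidirectional fit vs DMSO.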

BCL2L11 (gene 10018) = assay: LTEA_HepaRG_BCL2L11: Life Technologies and Expression Analysis (LTEA) Assay for Bcl-2 (BCL2L11) gene using HepaRG (AID 2283473)
Summary of the method: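 HepaRG, 48 h exposure, 8-pt half-log series from 100 uM in 0.5% DMSO, duplicates; qRT-PCR (Fluidigm TaqMan) for BCL2L11, housekeeping-normalized; bidirectional curve fit relative to DMSO baseline.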

[2] = read-out: Apolipoprotein A-V (APOA5) gene, APOA5 (gene 116519); assay: LTEA_HepaRG_APOA5: Life Technologies and Expression Analysis (LTEA) Assay for Apolipoprotein A-V (APOA5) gene using HepaRG (AID 2283474)
Summary of the method: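 HepaRG, 48 h chemical exposure in serum-free induction medium, 8-pt half-log series (top 100 uM), 0.5% DMSO vehicle, duplicates. Readout: APOA5 mRNA by qRT-PCR, housekeeping-normalized; bidirectional fit vs DMSO baseline.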

[3] = read-out: Apoptosis regulator Bcl-2 (Homo sapiens) (UniProt P10415); assay: LTEA_HepaRG_BCL2: Life Technologies and Expression Analysis (LTEA) Assay for Bcl-2 gene using HepaRG (AID 2283475)
Summary of the method: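 HepaRG, plated 48 h then switched to serum-free induction medium; dosed 48 h, 8 conc. (max 100 uM, half-log steps), duplicate, 0.5% DMSO. Lysis in RLT, RNA isolated, TaqMan qRT-PCR for BCL2; ACTB/GAPDH/POLR2A normalisation; bidirectional fit vs DMSO.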

[4] = read-out: Bcl-2 (BID) gene, BID (gene 637); assay: LTEA_HepaRG_BID: Life Technologies and Expression Analysis (LTEA) Assay for Bcl-2 (BID) gene using HepaRG (AID 2283476)
Summary of the method: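 Transcript levels of BID, measured by qRT-PCR and normalized to three housekeeping genes, were fitted bidirectionally against DMSO controls. Cells were HepaRG, dosed 48 h at up to 100 uM.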

Caspase-3 (Homo sapiens) = Caspase-3 (Homo sapiens) (UniProt P42574); assay: LTEA_HepaRG_CASP3: Life Technologies and Expression Analysis (LTEA) Assay for cysteine-aspartic acid protease (CASP3) using HepaRG (AID 2283477)
Summary of the method: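 HepaRG, 48 h exposure, 8 conc. (top 100 uM, half-log steps, duplicate), 0.5% DMSO vehicle; qRT-PCR of CASP3 transcript, housekeeping-normalised (ACTB/GAPDH/POLR2A); bidirectional curve fit vs DMSO baseline.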

[5] = read-out: Cytochrome P450 (CYP24A1), CYP24A1 (gene 1591); assay: LTEA_HepaRG_CYP24A1: Life Technologies and Expression Analysis (LTEA) Assay for Cytochrome P450 (CYP24A1) using HepaRG (AID 2283478)
Summary of the method: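 qRT-PCR read-out: CYP24A1 transcript levels normalized to three housekeeping genes, bidirectional curve fits against 0.5% DMSO baseline. Human HepaRG cells treated 48 h with chemicals at eight concentrations from 100 uM in half-log steps.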

[6] = read-out: Cytochrome P450 (CYP1A2), CYP1A2 (gene 1544); assay: LTEA_HepaRG_CYP1A2: Life Technologies and Expression Analysis (LTEA) Assay for Cytochrome P450 (CYP1A2) using HepaRG (AID 2283479)
Summary of the method: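 HepaRG, 48 h exposure, top 100 uM, half-log 8-pt, 0.5% DMSO vehicle, duplicates. Readout: TaqMan qRT-PCR of CYP1A2 mRNA, housekeeping-normalized (ACTB/GAPDH/POLR2A). Gain/loss fit relative to DMSO baseline.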

[7] = read-out: cysteine-aspartic acid protease (CASP8), CASP8 (gene 841); assay: LTEA_HepaRG_CASP8: Life Technologies and Expression Analysis (LTEA) Assay for cysteine-aspartic acid protease (CASP8) using HepaRG (AID 2283480)
Summary of the method: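 HepaRG, 48 h exposure, duplicate wells; 8 conc, half-log from 100 uM, 0.5% DMSO. Serum-free induction medium. CASP8 mRNA by TaqMan qRT-PCR, norm. ACTB/GAPDH/POLR2A; gain/loss fitted vs DMSO.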

[8] = read-out: Cytochrome P450 (CYP2B6), CYP2B6 (gene 1555); assay: LTEA_HepaRG_CYP2B6: Life Technologies and Expression Analysis (LTEA) Assay for Cytochrome P450 (CYP2B6) using HepaRG (AID 2283481)
Summary of the method: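 Read-out is CYP2B6 mRNA by TaqMan qRT-PCR, normalized to three housekeeping genes and fitted bidirectionally against 0.5% DMSO baseline. Human HepaRG cells received test chemicals for 48 h, top concentration 100 uM, half-log dilutions.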

[9] = read-out: Cytochrome P450 2C19 (Homo sapiens) (UniProt P33261); assay: LTEA_HepaRG_CYP2C19: Life Technologies and Expression Analysis (LTEA) Assay for CYP2C19 using HepaRG (AID 2283482)
Summary of the method: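 HepaRG, 48 h chemical exposure, 8-pt half-log series from 100 uM in 0.5% DMSO, duplicates. Readout: CYP2C19 mRNA by TaqMan qRT-PCR, housekeeping-normalized. Bidirectional fit vs DMSO baseline; phenobarbital 1mM as induction control.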

CYP2C8 (gene 1558) = assay: LTEA_HepaRG_CYP2C8: Life Technologies and Expression Analysis (LTEA) Assay for CYP2C8 using HepaRG (AID 2283483)
Summary of the method: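 CYP2C8 mRNA induction or loss, by qRT-PCR normalized to ACTB/GAPDH/POLR2A, is read in HepaRG cells after 48 h treatment. Concentrations run from 100 uM down in half-log dilutions, with 0.5% DMSO as vehicle and baseline.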

CYP2C9 (gene 1559) = assay: LTEA_HepaRG_CYP2C9: Life Technologies and Expression Analysis (LTEA) Assay for CYP2C9 using HepaRG (AID 2283484)
Summary of the method: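 Cells plated 48 h, switched to serum-free induction medium, then treated in duplicate for 48 h at eight concentrations (max 100 uM, 0.5% DMSO). RNA then analysed by qRT-PCR for CYP2C9; curves fitted in both directions relative to DMSO.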

CYP2E1 (gene 1571) = assay: LTEA_HepaRG_CYP2E1: Life Technologies and Expression Analysis (LTEA) Assay for CYP2E1 using HepaRG (AID 2283485)
Summary of the method: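 Human liver line HepaRG, plated 48 h, then serum-free induction medium + chemical x 48 h; 8-pt CRC from 100 uM, half-log, 0.5% DMSO, n=2. Readout: CYP2E1 mRNA qRT-PCR vs ACTB/GAPDH/POLR2A; bidirectional fit vs DMSO.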

CYP4A11 (gene 1579) = assay: LTEA_HepaRG_CYP4A11: Life Technologies and Expression Analysis (LTEA) Assay for CYP4A11 using HepaRG (AID 2283486)
Summary of the method: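 CYP4A11 transcript levels were quantified by TaqMan qRT-PCR after HepaRG human liver cells were treated for 48 hours with test chemicals (top 100 uM, half-log dilutions, 0.5% DMSO). Gain or loss of signal was fitted relative to DMSO.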

[10] = read-out: Cytochrome P450 3A4 (Homo sapiens) (UniProt P08684); assay: LTEA_HepaRG_CYP3A4: Life Technologies and Expression Analysis (LTEA) Assay for CYP3A4 using HepaRG (AID 2283487)
Summary of the method: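 Differentiated HepaRG cells in serum-free induction medium exposed in duplicate for 48 h to 8 half-log concentrations up to 100 uM in 0.5% DMSO. CYP3A4 mRNA measured by qRT-PCR normalized to ACTB, GAPDH and POLR2A; bidirectional fit versus DMSO.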

[11] = read-out: DNA damage-inducible transcript 3 (DDIT3), DDIT3 (gene 1649); assay: LTEA_HepaRG_DDIT3: Life Technologies and Expression Analysis (LTEA) Assay for DNA damage-inducible transcript 3 (DDIT3) using HepaRG (AID 2283488)
Summary of the method: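 HepaRG plated 48 h, switched to serum-free induction medium, dosed 48 h (100 uM top, half-log, 8 pts, 0.5% DMSO, n=2); RNA isolated; DDIT3 by qRT-PCR; bidirectional curve fit vs DMSO.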

[12] = read-out: Early growth response protein 1 (EGR1) transcription factor, EGR1 (gene 1958); assay: LTEA_HepaRG_EGR1: Life Technologies and Expression Analysis (LTEA) Assay for Early growth response protein 1 (EGR1) transcription factor using HepaRG (AID 2283490)
Summary of the method: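 Read-out is EGR1 mRNA level by qRT-PCR, normalized to three housekeeping genes and analysed for gain or loss of signal against 0.5% DMSO. Source cells: human HepaRG, treated 48 h at up to 100 uM in half-log dilutions.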

[13] = read-out: Ezrin (EZR), EZR (gene 7430); assay: LTEA_HepaRG_EZR: Life Technologies and Expression Analysis (LTEA) Assay for Ezrin (EZR) using HepaRG (AID 2283491)
Summary of the method: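 Differentiated human HepaRG cells, 48 h after plating, were exposed in serum-free induction medium for 48 hours to eight half-log concentrations up to 100 uM in 0.5% DMSO. EZR mRNA was measured by TaqMan qRT-PCR, normalized to ACTB, GAPDH and POLR2A, and fitted bidirectionally against DMSO.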

Measured: AC50

Chain of Cytochrome P450 2C19 (Homo sapiens) (P33261 whole entry, looked up): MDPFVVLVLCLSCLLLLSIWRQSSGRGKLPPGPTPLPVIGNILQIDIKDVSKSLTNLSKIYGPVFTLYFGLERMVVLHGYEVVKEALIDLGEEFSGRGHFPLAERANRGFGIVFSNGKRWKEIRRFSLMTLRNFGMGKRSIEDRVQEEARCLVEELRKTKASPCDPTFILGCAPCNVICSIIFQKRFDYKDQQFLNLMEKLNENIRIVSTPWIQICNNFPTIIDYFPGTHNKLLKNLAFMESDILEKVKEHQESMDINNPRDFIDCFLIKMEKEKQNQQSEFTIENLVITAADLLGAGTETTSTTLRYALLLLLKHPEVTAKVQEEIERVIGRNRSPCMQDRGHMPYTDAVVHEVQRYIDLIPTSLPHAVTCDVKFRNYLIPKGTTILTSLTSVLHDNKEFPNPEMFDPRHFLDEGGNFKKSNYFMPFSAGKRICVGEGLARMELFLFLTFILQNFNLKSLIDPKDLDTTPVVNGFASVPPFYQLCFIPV
Chain of Apoptosis regulator Bcl-2 (Homo sapiens) (P10415 whole entry, looked up): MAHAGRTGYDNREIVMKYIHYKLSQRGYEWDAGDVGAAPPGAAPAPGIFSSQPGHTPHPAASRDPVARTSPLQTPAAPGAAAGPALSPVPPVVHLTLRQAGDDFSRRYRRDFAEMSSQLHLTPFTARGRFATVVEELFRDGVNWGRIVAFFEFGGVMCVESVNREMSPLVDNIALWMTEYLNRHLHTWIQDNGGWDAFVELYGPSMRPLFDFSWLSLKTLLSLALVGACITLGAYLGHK
Chain of Caspase-3 (Homo sapiens) (P42574 whole entry, looked up): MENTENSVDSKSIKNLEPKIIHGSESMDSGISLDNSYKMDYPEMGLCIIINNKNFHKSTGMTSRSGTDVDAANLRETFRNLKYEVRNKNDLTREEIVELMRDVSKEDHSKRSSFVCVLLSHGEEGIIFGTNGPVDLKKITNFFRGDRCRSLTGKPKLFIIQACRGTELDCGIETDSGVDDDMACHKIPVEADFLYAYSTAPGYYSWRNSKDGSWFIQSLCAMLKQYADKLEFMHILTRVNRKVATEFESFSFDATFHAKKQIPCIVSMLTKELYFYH
Chain of Cytochrome P450 3A4 (Homo sapiens) (P08684 whole entry, looked up): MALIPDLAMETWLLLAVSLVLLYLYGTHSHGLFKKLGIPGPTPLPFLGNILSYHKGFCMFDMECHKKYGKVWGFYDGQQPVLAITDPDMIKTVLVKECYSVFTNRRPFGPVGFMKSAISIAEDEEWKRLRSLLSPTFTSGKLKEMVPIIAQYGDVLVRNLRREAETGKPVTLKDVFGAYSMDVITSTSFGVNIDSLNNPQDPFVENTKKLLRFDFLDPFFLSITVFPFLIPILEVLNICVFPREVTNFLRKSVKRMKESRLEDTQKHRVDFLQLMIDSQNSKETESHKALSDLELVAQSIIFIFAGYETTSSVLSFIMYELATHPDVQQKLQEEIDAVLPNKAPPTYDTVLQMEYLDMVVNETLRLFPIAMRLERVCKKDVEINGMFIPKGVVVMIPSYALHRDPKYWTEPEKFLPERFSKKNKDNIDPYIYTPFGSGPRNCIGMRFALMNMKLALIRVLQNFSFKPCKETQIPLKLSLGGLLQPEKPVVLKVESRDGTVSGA

OCCO
active: Caspase-3 (Homo sapiens) 9.97 µM
not listed: [13]
inactive: all other assays above

CN(C)C(=O)C1(N2CCCCC2)CCN(CC[C@@]2(c3ccc(Cl)c(Cl)c3)CN(C(=O)c3ccccc3)CCO2)CC1
active: BCL2L11 (gene 10018) 86.8 µM | [3] 22.6 µM | [6] 24.2 µM | [8] 27.8 µM | [9] 23.9 µM | CYP2C8 (gene 1558) 28 µM | CYP2C9 (gene 1559) 21.9 µM | CYP2E1 (gene 1571) 8.56 µM | CYP4A11 (gene 1579) 14.9 µM | [11] 17.5 µM | [12] 53.1 µM
inactive: [1] | [2] | [4] | Caspase-3 (Homo sapiens) | [5] | [7]

c1ccc(C[n+]2cccc3ccccc32)cc1
inactive: [4] | Caspase-3 (Homo sapiens) | [5] | [6] | [7] | [12]
active: [1] 35 µM | BCL2L11 (gene 10018) 32.4 µM | [2] 31.4 µM | [3] 35.1 µM | [8] 50 µM | [9] 50 µM | CYP2C8 (gene 1558) 30 µM | CYP2C9 (gene 1559) 31 µM | CYP2E1 (gene 1571) 24.6 µM | CYP4A11 (gene 1579) 22.3 µM | [10] 33.4 µM | [11] 30.9 µM | [13] 14.7 µM
